# Reference: article PMC4336329 (PLoS ONE, 2015)
# Out of some 310,000 compounds screened, about 14,000 (4.5%) showed an effect of 50% or more. Effects have a minus sign here. The entries come from a sample that favours strong results as a whole.
# Molecular target: human ether-à-go-go-related gene (hERG) potassium channel (human, UniProt Q12809)
# Experiment: primary screen, population patch clamp on CHO cells stably expressing hERG; higher = less effect of the substance
# 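Note: peak tail current of the secondary pulse compared with the same well before compound.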
# Sequence of human ether-à-go-go-related gene (hERG) potassium channel (Q12809 whole entry, looked up): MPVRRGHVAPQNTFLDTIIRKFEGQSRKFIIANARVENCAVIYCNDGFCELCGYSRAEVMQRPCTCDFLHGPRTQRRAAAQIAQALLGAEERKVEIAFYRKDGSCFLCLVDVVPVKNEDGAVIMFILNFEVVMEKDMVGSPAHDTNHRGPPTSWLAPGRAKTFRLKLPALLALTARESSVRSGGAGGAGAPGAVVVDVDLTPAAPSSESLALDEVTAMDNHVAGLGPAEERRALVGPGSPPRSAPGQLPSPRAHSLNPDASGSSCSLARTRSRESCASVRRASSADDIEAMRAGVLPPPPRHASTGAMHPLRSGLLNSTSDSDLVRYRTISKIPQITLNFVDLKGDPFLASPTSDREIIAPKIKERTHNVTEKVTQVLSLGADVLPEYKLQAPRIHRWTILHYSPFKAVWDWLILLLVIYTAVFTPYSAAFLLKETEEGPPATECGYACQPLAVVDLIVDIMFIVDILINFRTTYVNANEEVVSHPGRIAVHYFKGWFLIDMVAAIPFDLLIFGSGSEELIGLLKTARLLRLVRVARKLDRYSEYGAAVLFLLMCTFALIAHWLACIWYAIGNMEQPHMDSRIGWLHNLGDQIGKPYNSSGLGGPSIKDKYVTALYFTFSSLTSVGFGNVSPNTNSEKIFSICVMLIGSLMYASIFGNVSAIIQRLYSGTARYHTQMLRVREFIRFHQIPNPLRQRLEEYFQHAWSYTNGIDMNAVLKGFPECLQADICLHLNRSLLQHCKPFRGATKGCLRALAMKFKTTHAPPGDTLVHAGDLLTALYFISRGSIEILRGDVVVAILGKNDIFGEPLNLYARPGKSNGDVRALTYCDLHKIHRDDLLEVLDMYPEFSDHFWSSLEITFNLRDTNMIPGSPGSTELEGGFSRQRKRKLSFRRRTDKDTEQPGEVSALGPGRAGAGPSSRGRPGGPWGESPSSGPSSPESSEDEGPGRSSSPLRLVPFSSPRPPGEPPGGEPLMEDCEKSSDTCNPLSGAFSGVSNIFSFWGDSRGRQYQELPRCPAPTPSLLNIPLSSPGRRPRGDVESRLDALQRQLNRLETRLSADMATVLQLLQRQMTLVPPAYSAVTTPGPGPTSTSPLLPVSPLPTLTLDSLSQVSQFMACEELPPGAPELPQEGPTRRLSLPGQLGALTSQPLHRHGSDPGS
row,SMILES,"hERG current change (%, negative = inhibition) at 10uM"
1,CCCCC(c1nnnn1C(C)C)N1CCN(C(=O)c2ccco2)CC1.Cl (stereo not drawn),-18.9%
2,CCOC(=O)Cn1ccc(NC(=O)COc2ccc(F)cc2F)n1,-2.52%
3,C[C@]12CCC(=O)C=C1CC[C@@H]1[C@@H]2CC[C@@]2(C)[C@H]1CC[C@]2(O)C(=O)CO,9.17%
4,CCC1CCCCN1C/C=C/c1ccccc1[N+](=O)[O-] (stereo not drawn),-60.2%
5,c1cnc(N2CCN(c3nc4ccccc4n4cnnc34)CC2)nc1,-27.6%
6,CC(C)c1ccc(NC2CCCN(C(=O)c3cnc4ccccn4c3=O)C2)cc1 (stereo not drawn),12%
7,Cc1cccc(OCCC(=O)Nc2cc(S(=O)(=O)N3CCCCC3)ccc2N2CCOCC2)c1,6.71%
8,Cc1ccccc1NC(=O)C(C)O/N=C/c1cccc([N+](=O)[O-])c1 (stereo not drawn),-38.7%
9,CCCCCCOc1ccc(/C(C)=N/NC2=NCCN2)cc1[N+](=O)[O-],-81.3%
10,Cc1ccc(C(=O)Nc2cccnc2N2CCN(C)CC2)cc1,-5.47%
11,O=C(CSCc1ccc([N+](=O)[O-])cc1)Nc1ccccc1C(=O)O,24.7%
12,COc1ccc(N2CCN(c3ccc(C(N)=O)cc3[N+](=O)[O-])CC2)cc1,2.51%
13,COc1ccc(N2CCN(Cc3nc4c(c(=O)n(C)c(=O)n4C)n3Cc3cccc(C)c3)CC2)cc1,-52.3%
14,O=C(NCCCn1ccnc1)c1cn(Cc2ccc(F)cc2)nn1,-9.7%
15,Cl.OC(COCC1COc2ccccc2O1)CN1CCCCC1 (stereo not drawn),-43.6%
16,CCN1CCN(CCNC(=O)C2CCN(Cc3nc(-c4ccc(Cl)cc4)oc3C)CC2)CC1,1.11%
17,CC(C)(C)[C@H]1C=C(C(=O)NCc2ccccc2)O[C@@H](OCc2ccc(CO)cc2)C1,-12.9%
18,COc1ccc(C(=O)N2CCC(C(=O)N3CCN(c4ccccc4)CC3)CC2)cc1,-48.7%
19,CCCNCc1cc(Br)ccc1OCC(=O)NCCc1ccccc1,-63.5%
20,O=C(c1ccc(Cl)cc1Cl)N1CCC(C(=O)N2CCOCC2)CC1,9.99%
21,O=C(c1cc(-c2cccnc2)nc2ccccc12)N1CCN(S(=O)(=O)c2cccs2)CC1,-64.3%

row,SMILES,"hERG current change (%, negative = inhibition) at 10uM"
1,O=C(CN1CCN(c2ccccn2)CC1)Nc1ccc(OC(F)(F)F)cc1,-29.9%
2,Cc1ccc(Nc2cc(C)nc3ccc(C)cc23)cc1,-37.9%
3,O=C(CCC1CCCC1)N1CCN(C(=O)COc2ccccc2)CC1,-28.8%
4,CNC(=S)N/N=C/c1cccc(OCc2ccccc2F)c1,18.3%
5,COc1ccccc1NS(=O)(=O)c1cccc(NC(=O)c2nc3nc(C)cc(C)n3n2)c1,-55.2%
6,F[B-](F)(F)F.O=[N+]([O-])c1ccc2nc(-[n+]3c(-c4ccccc4)cc(-c4ccccc4)cc3-c3ccccc3)[nH]c2c1,-61.8%
7,COC(=O)c1cn(CC(=O)N2CCCCCC2)c2ccccc12,-40.1%
8,Cn1c(=O)c2c(nc(CN3CCc4ccccc4C3)n2Cc2ccc(F)cc2)n(C)c1=O,-26.5%
9,O=C(OCCN1CCCCC1)c1ccc(O)cc1,-35.4%
10,O=C(c1ccco1)N1CCN(C(c2coc3ccc(Cl)cc3c2=O)c2nnnn2C2CCCC2)CC1 (stereo not drawn),-55.6%
11,Cc1ccc(CSCC(=O)NCCc2ccccc2)cc1,-3.13%
12,COc1ccccc1Nc1nnc(SCc2nnc(-c3cc(OC)c(OC)c(OC)c3)o2)s1,-21.7%
13,COC(=O)C(CCCCNC(=O)c1ccc([N+](=O)[O-])cc1)NC(=O)c1ccc([N+](=O)[O-])cc1 (stereo not drawn),-76.3%
14,CN1CCc2c(sc(N)c2C(N)=O)C1,6.59%
15,COc1ccc(C(c2sc3nc(C)nn3c2O)N2CCN(Cc3ccccc3)CC2)cc1OC (stereo not drawn),-18.3%
16,CCOC(=O)c1c(NC(=S)Nc2ccc(OC)cc2)sc2c1CCC2,14%
17,NNC(=O)c1cc2c(s1)-c1cc(Cl)ccc1SC2,10.3%
18,COc1cc(C(C)=O)ccc1OC(=O)c1cc2cccc(OC)c2oc1=O,2.53%
19,O=C(c1cccc(C(F)(F)F)c1)C1CCCN(Cc2cccc(OCCO)c2)C1 (stereo not drawn),-47.4%
20,COCC(=O)Nc1nc2n(n1)C(c1ccccc1Cl)CC(c1ccc(OC)cc1)N2 (stereo not drawn),-18.6%
21,CC(C)n1c(N2CCN(C(=O)Nc3ccccc3)CC2)nc2ccccc21,-14.6%

row,SMILES,"hERG current change (%, negative = inhibition) at 10uM"
1,CCN(CC)CCCN1CC(=O)N2[C@@H](Cc3c([nH]c4ccccc34)C2(C)C)C1=O,1.24%
2,CC(C)c1c(O)nc(SCc2ccccc2)[nH]c1=O,11.5%
3,C/C=C/c1ccc(OCC(=O)Nc2ccncc2)c(OC)c1,-14.9%
4,O=C(C1=C[C@H](c2coc3ccccc3c2=O)C[C@H](OCCCCO)O1)N1CCN(Cc2ccc3c(c2)OCO3)CC1,-64.4%
5,CC(=O)c1ccc(N2C(=O)C3C4C=CC(CC4)C3C2=O)cc1 (stereo not drawn),13.6%
6,COc1ccc(C(=O)NCC(=O)OCC(=O)NCCC2=CCCCC2)cc1,-12.7%
7,COCCOC(=O)C1=C(C)Nc2ncnn2C1c1ccco1 (stereo not drawn),2.64%
8,COC(=O)/C(=C/c1ccccc1)NC(=O)c1ccco1,4.23%
9,CN1CCN(Cc2nc3ccccc3c(=O)[nH]2)CC1,6.57%
10,COc1ccc(C(=O)Nc2ccc(-c3ccc(C)o3)cc2)cc1S(=O)(=O)N1CCOCC1,14.6%
11,COc1ccc(CN(Cc2cccnc2)C(=S)NCCc2ccccc2)cc1OC.O=C(O)C(=O)O,-50.5%
12,O=C(Nc1ccc(N2CCN(C(=O)C3CC3)CC2)cc1)c1cccs1,2.17%
13,CNCc1ccccc1Sc1cccc(O)c1.O=C(O)/C=C\C(=O)O,7.03%
14,Cn1c(SCc2cc(=O)n3cc(Br)ccc3n2)nnc1C1COc2ccccc2O1 (stereo not drawn),-72%
15,CC(=O)[C@@]1(O)CC[C@H]2[C@@H]3CCC4=CC(=O)CC[C@]4(C)[C@H]3CC[C@@]21C,1.7%
16,O=C(Nc1nccs1)c1cc2c(s1)CCCCC2,6.98%
17,COc1ccccc1OCC(=O)N(Cc1nc(-c2ccccc2)no1)C(C)C,-12%
18,CC(C)(C)c1cc(C(=S)N2CCN(CCO)CC2)cc(C(C)(C)C)c1O,-26.6%
19,COC(=O)c1ccc(CSc2nnc3c(Cl)cc(Cl)cn23)o1,10.9%
20,COc1ccc(C(=O)Nc2cccc(/C=C(\CCC(=O)O)c3nc4ccccc4s3)c2)cc1,8.59%
21,CC(=O)n1cc([C@H]2C=C(C(=O)N3CCOCC3)O[C@@H](OCCCCO)C2)c2ccccc21,-17.1%

row,SMILES,"hERG current change (%, negative = inhibition) at 10uM"
1,COc1cc(C(=O)OCCCOC(=O)c2cc(OC)c(OC)c(OC)c2)cc(OC)c1OC,0.241%
2,CCCCN(C(=O)CCC(=O)Nc1cc(C)on1)C(C(=O)NC(C)(C)CC)c1cccc(OC)c1OC (stereo not drawn),1.4%
3,O=c1ccnc(Nc2ccc(Cl)cc2)[nH]1,-10.3%
4,C[C@H]1CN=C(Nc2ccccc2)N1CCCC1CCCCC1,-62.2%
5,CCC(=O)N(CC)c1nc(-c2ccc(OC)cc2)cs1,-5.81%
6,Cc1ccccc1NC(=O)CCN1CCN(Cc2ccccc2)CC1,-27.2%
7,CC(=O)Nc1cccc(C(=O)OCc2csc(CC(=O)Nc3ccccc3C)n2)c1,-14%
8,O=c1[nH]c(Nc2ccccc2Cl)cc2ccccc12,10.9%
9,COc1ccc(CNCc2cc3c(C(C)(C)C)nn(-c4ccccc4)c3[nH]c2=O)cc1,-24%
10,COc1ccc(CN(C)C(=O)c2cc(S(=O)(=O)N3CCOCC3)ccc2N2CCCC2)cc1,-35.2%
11,COc1ccc(N(C(=O)/C=C/c2ccccc2)C2=CC3CCC(C2)N3C)cc1.Cl (stereo not drawn),-74.6%
12,CC(=O)NCCC(=O)Nc1cc(S(=O)(=O)N2CCCCC2)ccc1N1CCN(C)CC1,-9.13%
13,Clc1ccc(Cn2cccc2C2=NCCO2)cc1,4.69%
14,COc1ccc2oc(C(=O)OCC(=O)N3CCC(C)CC3)c(C)c2c1,-0.112%
15,CC(C)Cc1nc(S(=O)(=O)c2ccc(Cl)cc2)c(N2CCOCC2)o1,-6.14%
16,CCn1c(=O)cc(OCC(=O)NCCC(C)C)c2ccccc21,0.0582%
17,CCN(CC)CCCNC(=O)c1sc2ncn(CC(=O)Nc3ccc(C)c(Cl)c3)c(=O)c2c1C,-13%
18,C[C@H]1CN=C(Nc2ccccc2)N1CCCC1CCCC1,-58.7%
